p53 reactivation = mutant p53 re-activation in reporter cells; 320,000 tested, 0.063% active; AID 504706; H1299 p53-A138V BP100-luciferase reporter, luminescence, 24 h; Potency, µM (titrated, usually from 92.2 µM), for inactives: at the top dose activity change, positive = activation, hits mostly activators; note: potency is the fitted concentration of half-maximal effect; % of control where 0% means no effect; nearly all actives have a fitted effect of over 45% in size
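H1299 (p53-null), stable ts p53-A138V + BP100-Luc; 1000 cells/well, Opti-MEM/10% FBS; cpd 4 pt, 1:5; 24 h, 37 deg C, 5% CO2; detection reagent 10 min RT; luminescence.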
Gal4-VP16 FLuc = inhibits Gal4-VP16 luciferase reporter, ROR gamma counter-screen; AID 2546; 310,000 tested, 3.5% active; Potency, µM (highest dose often 53.6 µM), for inactives: top-dose activity, negative = inhibition, actives largely listed as inhibitors; Drosophila S2 Gal4-VP16 UAS-luciferase, luminescence, 20 h;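 note: Gal4-VP16 expression switched on by copper sulfate through the metallothionein promoter; potency is the fitted concentration of half-maximal effect; % is set by controls: 0 for no effect and ±100 for the full control effect; nearly all actives have a fitted effect of over 50% in size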
ELG1 DNA repair = inhibitors of ELG1-dependent DNA repair in HEK293T cells. HEK293T ELG1-luciferase reporter, luminescence, 16 h; DNA damage induced by 5-fluorouridine. Potency, µM (titrated, usually from 46.1 µM), inactives show top-dose activity change, negative = inhibition, usual class: inhibitors. 330,000 tested, 2.3% active; note: potency is the fitted concentration of half-maximal effect; % is set by controls: 0 for no effect and ±100 for the full control effect; nearly all actives have a fitted effect of over 55% in size
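Reporter activity after DNA damage by 5-fluorouridine is monitored. Compound-treated cells incubate 16 hr at 37 °C, then ONE-Glo is added for 30 min before luminescence reading.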
Giardia kill = kills Giardia lamblia; Giardia lamblia trophozoite viability; activity change, % at 7.66 µM, hits read low; 340,000 tested, 0.15% active; AID 540267; in the data active = activity change below about -80%; inconclusive = between about -30% and that limit;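 note: parasites exposed to compound for two days anaerobically before the ATP read; % is set by controls: 0 for no effect and ±100 for the full control effect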
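Giardia lamblia trophozoites (100 cells/well) were incubated with compounds for 48 h at 37 deg C under anaerobic conditions. Viability was read as ATP content by one-step luminescence after 15-30 min at room temperature.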
BRCA1 expr up = activators of BRCA1 expression | MCF7-BRCA1-FFLuc reporter, luminescence, 48 h; response scale: scaled: vehicle 0%, 10 µM genistein 100% | Potency, µM (doses to about 46.1 µM), for the others: top-dose activation, usual class: activators | 380,000 tested, 1.1% active; note: potency is the fitted concentration of half-maximal effect; nearly all actives have a fitted effect of over 80% in size
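First, MCF7-BRCA1-FFLuc cells (2000/well) attach for 2 h; next, compounds are pin-added and incubated 48 h at 37 °C; finally, luciferase reagent is added and luminescence read after 15 min.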
RORgamma inh = blocks mouse ROR gamma transcriptional activity; 310,000 tested, 5.4% active; Potency, µM (doses to about 53.6 µM), for inactives: top-dose activity change, negative = inhibition, usual class: inhibitors; Drosophila S2 Gal4-RORgamma UAS-luciferase reporter, 20 h; P51450; note: potency is the fitted concentration of half-maximal effect; % is set by controls: 0 for no effect and ±100 for the full control effect; nearly all actives have a fitted effect of over 60% in size
Target sequence (P51450 whole entry, looked up, the tested form may be a part): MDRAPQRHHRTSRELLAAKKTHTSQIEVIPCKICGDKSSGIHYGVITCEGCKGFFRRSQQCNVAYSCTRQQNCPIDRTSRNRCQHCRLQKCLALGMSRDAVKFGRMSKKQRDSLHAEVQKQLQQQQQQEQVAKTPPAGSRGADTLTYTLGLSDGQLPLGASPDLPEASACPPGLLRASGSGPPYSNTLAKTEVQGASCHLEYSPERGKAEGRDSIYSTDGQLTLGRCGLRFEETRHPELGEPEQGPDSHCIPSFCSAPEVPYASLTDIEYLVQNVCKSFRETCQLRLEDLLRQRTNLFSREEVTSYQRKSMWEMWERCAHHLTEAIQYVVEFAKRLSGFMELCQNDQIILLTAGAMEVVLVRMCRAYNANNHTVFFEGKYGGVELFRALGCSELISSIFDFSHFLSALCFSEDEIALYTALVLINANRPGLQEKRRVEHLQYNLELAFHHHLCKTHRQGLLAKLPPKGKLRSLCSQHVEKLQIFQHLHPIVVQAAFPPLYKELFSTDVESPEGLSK
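Stably transfected Drosophila Schneider cells are the test system, with ROR gamma fused to Gal4 and luciferase under UAS control; luminescence is read after 20 hr of 700 uM copper sulfate induction at ambient temperature.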
Starred values were filed as active, the others as inactive. A selection: hits, their analogues and other compounds. The true share with any hit is near 7.6%. Unless noted, calls come from the whole dose curve; as a rule, active = well fitted curve in the direction sought with a large enough effect; inconclusive = small, poorly fitted or top-dose-only effect, or another doubt; inactive = no such curve, though single readings can be large; an effect the other way counts as inactive or inconclusive.

Results for O=C(CCNS(=O)(=O)c1ccc(Br)cc1)NCc1ccc(Cl)cc1 ?
p53 reactivation: -6%; Gal4-VP16 FLuc: -2%; ELG1 DNA repair: 0%; Giardia kill: -1; BRCA1 expr up: -22%; RORgamma inh: -22%

Results for Cc1cc(O)c(-c2cc(O)c(C)cc2O)cc1O ?
p53 reactivation: -14%; Gal4-VP16 FLuc: inconclusive; ELG1 DNA repair: -7%; Giardia kill: 6; BRCA1 expr up: -89%; RORgamma inh: 7.1µM*

What do the screens show for `C/C(=N\NC(=O)c1cccc(O)c1)c1cccc(NC(=O)c2ccc(F)cc2)c1`?
p53 reactivation: 10%; Gal4-VP16 FLuc: -26%; ELG1 DNA repair: inconclusive; Giardia kill: -7; BRCA1 expr up: 4µM*; RORgamma inh: 14%

How did O=C(CN1C(=O)CC(c2ccccc2)S(=O)(=O)c2ccccc21)N1CCCC1 (configuration not stated) do in these assays?
p53 reactivation: 1%; Gal4-VP16 FLuc: 4%; ELG1 DNA repair: 5%; Giardia kill: -5; BRCA1 expr up: 0%; RORgamma inh: -9%

How did CCN1CCN(C(=S)NCCOC)CC1 do in these assays?
p53 reactivation: -3%; Gal4-VP16 FLuc: 1%; ELG1 DNA repair: 9%; Giardia kill: -6; BRCA1 expr up: 2%; RORgamma inh: -5%

How did CC(=O)c1cccc(NC(=O)c2ccc(OC3CSC3)cc2)c1 do in these assays?
p53 reactivation: 3%; Gal4-VP16 FLuc: -6%; ELG1 DNA repair: inconclusive; Giardia kill: -13; BRCA1 expr up: 28%; RORgamma inh: -24%

What do the screens show for `COc1cccc(/C=N/NC(=O)CNC(=O)c2cccnc2)c1O`?
p53 reactivation: 8%; Gal4-VP16 FLuc: -24%; ELG1 DNA repair: inconclusive; Giardia kill: -7; BRCA1 expr up: -34%; RORgamma inh: 18µM*

What do the screens show for `N#Cc1cccc(NCC(=O)Nc2ccc3c(c2)OCCO3)c1`?
p53 reactivation: inconclusive; Gal4-VP16 FLuc: -3%; ELG1 DNA repair: inconclusive; Giardia kill: -11; BRCA1 expr up: inconclusive; RORgamma inh: -12%

Results for Cc1ccc(-n2cccn2)c(CN2CCCC(C(=O)c3sccc3C)C2)c1 (configuration not stated) ?
p53 reactivation: -3%; Gal4-VP16 FLuc: -9%; ELG1 DNA repair: 16µM*; Giardia kill: -9; BRCA1 expr up: -74%; RORgamma inh: -23%

What do the screens show for `N#C/C(=C/c1ccc(N2CCCCC2)o1)C(=O)Nc1ccc(Cl)cc1`?
p53 reactivation: inconclusive; Gal4-VP16 FLuc: -12%; ELG1 DNA repair: inconclusive; Giardia kill: -12; BRCA1 expr up: 4.5µM*; RORgamma inh: -10%

What do the screens show for `COc1ccccc1NC(=O)Cn1nnc2sc3c(c2c1=O)CC(C)(C)OC3`?
p53 reactivation: -2%; Gal4-VP16 FLuc: -5%; ELG1 DNA repair: 21µM*; Giardia kill: 21; BRCA1 expr up: -21%; RORgamma inh: 6%

How did Cc1ccccc1NC(=S)N1CCN(c2ccccc2)CC1 do in these assays?
p53 reactivation: 6%; Gal4-VP16 FLuc: 20µM*; ELG1 DNA repair: -2%; Giardia kill: 11; BRCA1 expr up: 1%; RORgamma inh: 10µM*

Results for NC(=O)c1ncn([C@@H]2O[C@H](CNCc3cc(Br)ccc3OCc3ccccc3)[C@@H](O)[C@H]2O)n1 ?
Giardia kill: -3; BRCA1 expr up: -3%

How did Cc1cccc(-n2c(CCn3nc(C)c([N+](=O)[O-])c3C)n[nH]c2=S)c1 do in these assays?
p53 reactivation: 4%; Gal4-VP16 FLuc: -11%; ELG1 DNA repair: 2%; Giardia kill: 5; BRCA1 expr up: 1%; RORgamma inh: 13µM*

Results for C=CCNC(=S)Nc1nc2c(cc1C(=O)OCC)CCCC2 ?
p53 reactivation: inconclusive; Gal4-VP16 FLuc: 8.9µM*; ELG1 DNA repair: inconclusive; Giardia kill: 21; BRCA1 expr up: 81%; RORgamma inh: 4µM*
